Drawing on article PMC7862700, “An all-to-all approach to the identification of sequence-specific readers for epigenetic DNA modifications on cytosine”, this text covers binding signal for 1 sequence.

Common to all, as to assay: DAPPL (digital affinity profiling via proximity ligation, sequencing); 10 mM Tris-HCl pH 7.5, 50 mM NaCl, 1 mM DTT, 4% glycerol, room temperature, 30 min; GST-TFs on glutathione beads, 16-mer random dsDNA library, 0.1% formaldehyde crosslink after washing; high values mean tight binding
The target of one test is T1, FEV (Homo sapiens, UniProt Q99581 1-238).
T1 sequence: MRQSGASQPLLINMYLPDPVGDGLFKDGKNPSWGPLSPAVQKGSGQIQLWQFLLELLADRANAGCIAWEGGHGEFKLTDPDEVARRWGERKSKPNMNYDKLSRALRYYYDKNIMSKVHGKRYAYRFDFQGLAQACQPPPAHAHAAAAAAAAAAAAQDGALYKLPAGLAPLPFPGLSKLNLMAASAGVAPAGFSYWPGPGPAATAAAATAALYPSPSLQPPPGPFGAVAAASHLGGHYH
Particulars: protein: recombinant; tags: N-terminal GST; dsDNA, one strand shown. In short, it runs like this:
(§1)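 Human transcription factors were made in yeast as GST fusions, captured on glutathione beads and barcoded with DNA. With a tag-only sample included, the pool was incubated with 200 nmole of a random double-stranded 16-mer DNA library in Tris/NaCl/DTT/glycerol buffer at room temperature for 30 min, then crosslinked with 0.1% formaldehyde after washing, ligated by proximity, amplified and sequenced. For binding signal, each hexamer's read frequency for a factor is divided by its frequency for the tag-only sample.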

The target of the next test is ETV5 (Homo sapiens, UniProt P41161 1-510). Particulars: protein: recombinant; tags: N-terminal GST; dsDNA, one strand shown. In short, it runs like this:
as §1

Another test addresses HSF1 (Homo sapiens, UniProt Q00613 1-529). Particulars: protein: recombinant; tags: N-terminal GST; chain copies: 3; dsDNA, one strand shown. Summed up:
as §1

Another test has as its target T2, SPIC (Homo sapiens, UniProt Q8N5J4 1-248).
T2 sequence: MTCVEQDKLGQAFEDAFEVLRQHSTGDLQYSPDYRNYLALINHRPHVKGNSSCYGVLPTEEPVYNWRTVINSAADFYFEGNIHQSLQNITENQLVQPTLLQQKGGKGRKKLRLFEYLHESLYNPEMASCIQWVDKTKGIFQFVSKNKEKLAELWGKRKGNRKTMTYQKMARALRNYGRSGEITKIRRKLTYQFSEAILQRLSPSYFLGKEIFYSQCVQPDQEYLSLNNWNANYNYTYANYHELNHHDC
Particulars: protein: recombinant; tags: N-terminal GST; dsDNA, one strand shown. In short, it runs like this:
as §1

A further test has as its target ELF4 (Homo sapiens, UniProt Q99607 1-663). Particulars: protein: recombinant; tags: N-terminal GST; dsDNA, one strand shown. Summed up:
as §1

A further test has as its target T3, ELK4 (Homo sapiens, UniProt P28324-2 1-405).
T3 sequence: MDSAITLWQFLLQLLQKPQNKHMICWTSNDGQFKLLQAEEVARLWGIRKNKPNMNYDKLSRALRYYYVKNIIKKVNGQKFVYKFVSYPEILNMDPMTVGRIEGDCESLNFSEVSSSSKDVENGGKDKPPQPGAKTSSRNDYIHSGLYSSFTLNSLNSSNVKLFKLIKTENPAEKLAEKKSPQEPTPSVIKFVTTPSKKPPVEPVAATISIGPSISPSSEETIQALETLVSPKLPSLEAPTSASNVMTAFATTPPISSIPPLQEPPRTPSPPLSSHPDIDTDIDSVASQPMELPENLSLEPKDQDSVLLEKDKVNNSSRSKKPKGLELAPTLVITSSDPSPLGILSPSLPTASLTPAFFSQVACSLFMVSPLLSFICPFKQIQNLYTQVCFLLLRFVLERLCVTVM
Particulars: protein: recombinant; tags: N-terminal GST; dsDNA, one strand shown. Summed up:
as §1

In another test the target is T4, ETV2 (Homo sapiens, UniProt O00321 1-342).
T4 sequence: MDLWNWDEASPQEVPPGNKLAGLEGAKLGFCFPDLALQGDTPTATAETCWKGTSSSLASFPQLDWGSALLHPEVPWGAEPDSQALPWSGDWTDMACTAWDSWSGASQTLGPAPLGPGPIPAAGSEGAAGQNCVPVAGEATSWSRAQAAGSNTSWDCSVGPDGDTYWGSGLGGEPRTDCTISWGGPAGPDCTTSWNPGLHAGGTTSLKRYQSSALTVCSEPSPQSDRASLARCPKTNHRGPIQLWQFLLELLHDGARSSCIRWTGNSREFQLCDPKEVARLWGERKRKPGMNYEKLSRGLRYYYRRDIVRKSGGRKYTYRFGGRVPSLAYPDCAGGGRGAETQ
Particulars: protein: recombinant; tags: N-terminal GST; dsDNA, one strand shown. In short, it runs like this:
as §1

A further test concerns the target T5, ELF3 (Homo sapiens, UniProt P78545 1-371).
T5 sequence: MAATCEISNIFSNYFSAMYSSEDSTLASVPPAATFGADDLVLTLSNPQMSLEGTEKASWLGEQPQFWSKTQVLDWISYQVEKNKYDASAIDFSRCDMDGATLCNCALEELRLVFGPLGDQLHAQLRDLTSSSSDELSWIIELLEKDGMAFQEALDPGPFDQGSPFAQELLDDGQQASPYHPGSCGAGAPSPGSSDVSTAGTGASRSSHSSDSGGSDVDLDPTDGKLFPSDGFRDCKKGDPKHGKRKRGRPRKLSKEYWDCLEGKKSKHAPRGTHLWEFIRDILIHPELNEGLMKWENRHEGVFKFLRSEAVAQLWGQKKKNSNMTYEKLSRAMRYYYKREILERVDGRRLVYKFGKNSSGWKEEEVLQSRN
Particulars: protein: recombinant; tags: N-terminal GST; dsDNA, one strand shown. In short, it runs like this:
as §1

The target of another test is CRX (Homo sapiens, UniProt O43186 1-299). Particulars: protein: recombinant; tags: N-terminal GST; dsDNA, one strand shown. Summed up:
as §1

The next test addresses ETV1 (Homo sapiens, UniProt P50549 1-477). Particulars: protein: recombinant; tags: N-terminal GST; dsDNA, one strand shown. Summed up: as §1
For the next test, the target named is T6, ERF (Homo sapiens, UniProt P50548 1-548).
T6 sequence: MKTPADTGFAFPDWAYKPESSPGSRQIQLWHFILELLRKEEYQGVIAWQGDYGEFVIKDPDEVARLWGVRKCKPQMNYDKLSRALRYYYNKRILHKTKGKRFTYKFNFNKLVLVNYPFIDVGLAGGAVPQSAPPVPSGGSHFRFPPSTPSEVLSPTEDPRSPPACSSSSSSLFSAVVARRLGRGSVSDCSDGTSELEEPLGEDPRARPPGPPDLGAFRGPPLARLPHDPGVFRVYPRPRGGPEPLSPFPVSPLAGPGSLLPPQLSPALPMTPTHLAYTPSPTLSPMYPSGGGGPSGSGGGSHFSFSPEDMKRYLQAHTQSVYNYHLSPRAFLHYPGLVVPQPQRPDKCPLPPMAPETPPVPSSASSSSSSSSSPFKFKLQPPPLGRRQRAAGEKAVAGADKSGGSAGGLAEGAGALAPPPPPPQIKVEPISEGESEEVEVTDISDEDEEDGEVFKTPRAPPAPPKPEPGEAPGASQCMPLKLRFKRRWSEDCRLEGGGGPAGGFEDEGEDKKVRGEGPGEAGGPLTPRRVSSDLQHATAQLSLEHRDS
Particulars: protein: recombinant; tags: N-terminal GST; dsDNA, one strand shown. In short, it runs like this:
as §1

Another test deals with T7, ETV3L (Homo sapiens, UniProt Q6ZN32 1-361).
T7 sequence: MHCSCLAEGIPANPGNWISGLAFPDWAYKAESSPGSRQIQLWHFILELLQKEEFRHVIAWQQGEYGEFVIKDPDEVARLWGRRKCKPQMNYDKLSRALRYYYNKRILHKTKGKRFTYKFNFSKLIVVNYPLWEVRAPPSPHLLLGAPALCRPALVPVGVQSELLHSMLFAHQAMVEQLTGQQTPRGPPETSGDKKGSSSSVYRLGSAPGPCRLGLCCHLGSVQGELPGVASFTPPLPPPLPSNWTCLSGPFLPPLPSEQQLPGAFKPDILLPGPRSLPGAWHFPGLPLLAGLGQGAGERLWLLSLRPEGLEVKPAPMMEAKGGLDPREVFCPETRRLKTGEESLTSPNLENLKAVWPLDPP
Particulars: protein: recombinant; tags: N-terminal GST; dsDNA, one strand shown. In short, it runs like this: as §1

Another test addresses T8, ETS2 (Homo sapiens, UniProt P15036 1-469).
T8 sequence: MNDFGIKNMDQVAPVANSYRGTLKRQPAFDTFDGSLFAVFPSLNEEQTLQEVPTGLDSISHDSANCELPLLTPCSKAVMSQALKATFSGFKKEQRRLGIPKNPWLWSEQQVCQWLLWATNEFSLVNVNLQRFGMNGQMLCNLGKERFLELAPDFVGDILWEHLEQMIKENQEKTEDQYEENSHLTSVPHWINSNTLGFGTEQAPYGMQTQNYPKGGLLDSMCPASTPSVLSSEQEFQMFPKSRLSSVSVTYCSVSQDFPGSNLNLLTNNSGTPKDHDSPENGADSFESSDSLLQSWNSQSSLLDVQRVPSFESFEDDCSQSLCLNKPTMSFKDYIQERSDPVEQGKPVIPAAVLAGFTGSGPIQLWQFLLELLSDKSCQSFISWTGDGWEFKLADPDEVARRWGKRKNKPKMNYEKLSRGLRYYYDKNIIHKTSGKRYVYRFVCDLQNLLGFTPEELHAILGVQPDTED
Particulars: protein: recombinant; tags: N-terminal GST; dsDNA, one strand shown. Summed up:
as §1

The target in the next test is T9, SPDEF (Homo sapiens, UniProt O95238 1-335).
T9 sequence: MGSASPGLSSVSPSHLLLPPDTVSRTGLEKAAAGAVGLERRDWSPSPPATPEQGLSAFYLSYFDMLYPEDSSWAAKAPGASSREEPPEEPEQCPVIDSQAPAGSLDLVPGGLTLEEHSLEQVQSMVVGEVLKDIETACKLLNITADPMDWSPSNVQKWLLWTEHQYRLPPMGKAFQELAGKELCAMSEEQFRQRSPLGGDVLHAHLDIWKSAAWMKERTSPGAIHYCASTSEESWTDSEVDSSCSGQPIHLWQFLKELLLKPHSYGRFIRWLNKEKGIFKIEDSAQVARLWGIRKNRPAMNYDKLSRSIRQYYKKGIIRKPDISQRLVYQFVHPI
Particulars: protein: recombinant; tags: N-terminal GST; dsDNA, one strand shown. In short, it runs like this:
as §1

The target in a further test is T10, ETV7 (Homo sapiens, UniProt Q9Y603 1-341).
T10 sequence: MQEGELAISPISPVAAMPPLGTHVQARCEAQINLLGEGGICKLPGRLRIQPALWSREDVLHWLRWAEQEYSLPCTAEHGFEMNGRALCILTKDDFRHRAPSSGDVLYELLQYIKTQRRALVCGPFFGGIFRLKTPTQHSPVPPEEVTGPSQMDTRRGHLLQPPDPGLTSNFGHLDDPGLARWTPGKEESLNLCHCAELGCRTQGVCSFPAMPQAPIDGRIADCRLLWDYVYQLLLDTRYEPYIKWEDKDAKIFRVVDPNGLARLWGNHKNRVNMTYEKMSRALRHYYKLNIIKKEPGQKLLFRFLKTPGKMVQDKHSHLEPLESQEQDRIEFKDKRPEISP
Particulars: protein: recombinant; tags: N-terminal GST; dsDNA, one strand shown. In short, it runs like this: as §1

A further test has as its target T11, ELF5 (Homo sapiens, UniProt Q9UKW6-2 1-255).
T11 sequence: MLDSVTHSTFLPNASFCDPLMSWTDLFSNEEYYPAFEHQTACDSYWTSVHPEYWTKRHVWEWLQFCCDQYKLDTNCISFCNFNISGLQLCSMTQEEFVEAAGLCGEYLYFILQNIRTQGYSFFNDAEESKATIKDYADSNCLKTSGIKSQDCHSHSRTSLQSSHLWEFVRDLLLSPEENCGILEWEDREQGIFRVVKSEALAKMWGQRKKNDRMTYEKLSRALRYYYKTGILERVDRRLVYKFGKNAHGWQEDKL
Particulars: protein: recombinant; tags: N-terminal GST; dsDNA, one strand shown. Summed up: as §1

A further test addresses T12, ETV3 (Homo sapiens, UniProt P41162-2 1-143).
T12 sequence: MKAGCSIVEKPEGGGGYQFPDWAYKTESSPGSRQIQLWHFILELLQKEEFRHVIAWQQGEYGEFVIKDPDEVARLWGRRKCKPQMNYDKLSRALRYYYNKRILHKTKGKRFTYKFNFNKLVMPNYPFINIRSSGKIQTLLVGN
Particulars: protein: recombinant; tags: N-terminal GST; dsDNA, one strand shown. Summed up:
as §1

The target in another test is ETV6 (Homo sapiens, UniProt P41212 1-452). Particulars: protein: recombinant; tags: N-terminal GST; dsDNA, one strand shown. In short, it runs like this: as §1
Chain of ETV6 (P41212 whole entry): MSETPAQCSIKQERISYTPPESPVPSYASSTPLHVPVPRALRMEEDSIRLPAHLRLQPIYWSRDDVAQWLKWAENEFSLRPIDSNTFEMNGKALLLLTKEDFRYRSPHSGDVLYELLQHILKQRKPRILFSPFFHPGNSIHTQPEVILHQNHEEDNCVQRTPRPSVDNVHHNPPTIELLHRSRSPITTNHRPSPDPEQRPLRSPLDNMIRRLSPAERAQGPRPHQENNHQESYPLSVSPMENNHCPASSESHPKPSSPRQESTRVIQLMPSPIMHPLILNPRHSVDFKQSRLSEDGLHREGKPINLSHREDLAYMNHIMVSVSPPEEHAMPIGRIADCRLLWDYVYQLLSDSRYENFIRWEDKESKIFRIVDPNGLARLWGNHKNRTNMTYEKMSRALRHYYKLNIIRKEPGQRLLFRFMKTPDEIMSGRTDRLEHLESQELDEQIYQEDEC

Chain of CRX (O43186 whole entry): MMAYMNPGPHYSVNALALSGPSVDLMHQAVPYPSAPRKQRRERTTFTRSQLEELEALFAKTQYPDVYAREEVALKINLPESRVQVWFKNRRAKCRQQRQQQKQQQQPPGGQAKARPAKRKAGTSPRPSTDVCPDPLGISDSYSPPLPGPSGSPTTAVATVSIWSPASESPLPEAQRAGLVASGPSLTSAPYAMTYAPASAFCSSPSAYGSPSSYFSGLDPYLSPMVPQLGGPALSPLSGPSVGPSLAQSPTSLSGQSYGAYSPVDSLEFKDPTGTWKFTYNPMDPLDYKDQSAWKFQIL
Chain of ETV1 (P50549 whole entry): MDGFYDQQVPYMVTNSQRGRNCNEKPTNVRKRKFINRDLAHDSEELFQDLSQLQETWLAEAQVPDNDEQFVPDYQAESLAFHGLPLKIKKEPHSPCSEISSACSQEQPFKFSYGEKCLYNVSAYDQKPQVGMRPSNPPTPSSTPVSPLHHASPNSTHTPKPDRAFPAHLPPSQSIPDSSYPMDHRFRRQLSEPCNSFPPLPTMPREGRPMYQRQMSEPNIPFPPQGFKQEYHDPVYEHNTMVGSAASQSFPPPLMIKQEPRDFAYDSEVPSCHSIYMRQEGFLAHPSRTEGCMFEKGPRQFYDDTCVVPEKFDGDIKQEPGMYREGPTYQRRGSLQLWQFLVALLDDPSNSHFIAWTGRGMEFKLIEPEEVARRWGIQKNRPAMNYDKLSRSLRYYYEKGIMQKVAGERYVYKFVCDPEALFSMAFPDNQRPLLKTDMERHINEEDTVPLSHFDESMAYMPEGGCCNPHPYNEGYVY
Chain of ELF4 (Q99607 whole entry): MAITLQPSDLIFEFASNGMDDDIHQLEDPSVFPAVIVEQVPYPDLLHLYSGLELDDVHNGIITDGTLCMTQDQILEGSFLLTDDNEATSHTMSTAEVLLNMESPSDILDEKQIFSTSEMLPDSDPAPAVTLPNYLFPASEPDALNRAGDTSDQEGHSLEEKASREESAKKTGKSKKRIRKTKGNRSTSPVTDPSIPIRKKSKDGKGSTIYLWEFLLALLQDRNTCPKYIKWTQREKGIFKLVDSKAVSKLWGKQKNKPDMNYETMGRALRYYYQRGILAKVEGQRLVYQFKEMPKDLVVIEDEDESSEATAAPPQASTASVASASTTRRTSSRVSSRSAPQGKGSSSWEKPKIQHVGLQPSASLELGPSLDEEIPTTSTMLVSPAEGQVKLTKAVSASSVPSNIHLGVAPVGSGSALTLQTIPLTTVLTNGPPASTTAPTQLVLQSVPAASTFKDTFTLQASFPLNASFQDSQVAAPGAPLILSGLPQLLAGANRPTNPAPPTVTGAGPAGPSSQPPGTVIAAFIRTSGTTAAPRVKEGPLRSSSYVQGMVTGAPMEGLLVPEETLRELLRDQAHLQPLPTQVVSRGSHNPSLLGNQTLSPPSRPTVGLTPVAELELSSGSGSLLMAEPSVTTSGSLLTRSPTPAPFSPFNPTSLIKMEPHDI
Chain of HSF1 (Q00613 whole entry): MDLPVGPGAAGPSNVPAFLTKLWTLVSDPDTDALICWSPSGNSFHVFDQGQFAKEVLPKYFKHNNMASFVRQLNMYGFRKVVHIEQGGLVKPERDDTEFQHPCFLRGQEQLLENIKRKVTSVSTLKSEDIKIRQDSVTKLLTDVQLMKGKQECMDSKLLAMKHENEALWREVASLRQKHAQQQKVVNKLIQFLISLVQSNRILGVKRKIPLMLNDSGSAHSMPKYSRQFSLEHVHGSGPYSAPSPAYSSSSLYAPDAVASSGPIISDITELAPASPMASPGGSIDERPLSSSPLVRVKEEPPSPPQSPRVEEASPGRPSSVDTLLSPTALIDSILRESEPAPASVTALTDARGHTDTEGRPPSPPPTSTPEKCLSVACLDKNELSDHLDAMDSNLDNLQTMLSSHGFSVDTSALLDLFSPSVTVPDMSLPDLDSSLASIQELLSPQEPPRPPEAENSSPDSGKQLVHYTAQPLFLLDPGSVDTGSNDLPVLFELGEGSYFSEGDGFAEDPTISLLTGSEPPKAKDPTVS
Chain of ETV5 (P41161 whole entry): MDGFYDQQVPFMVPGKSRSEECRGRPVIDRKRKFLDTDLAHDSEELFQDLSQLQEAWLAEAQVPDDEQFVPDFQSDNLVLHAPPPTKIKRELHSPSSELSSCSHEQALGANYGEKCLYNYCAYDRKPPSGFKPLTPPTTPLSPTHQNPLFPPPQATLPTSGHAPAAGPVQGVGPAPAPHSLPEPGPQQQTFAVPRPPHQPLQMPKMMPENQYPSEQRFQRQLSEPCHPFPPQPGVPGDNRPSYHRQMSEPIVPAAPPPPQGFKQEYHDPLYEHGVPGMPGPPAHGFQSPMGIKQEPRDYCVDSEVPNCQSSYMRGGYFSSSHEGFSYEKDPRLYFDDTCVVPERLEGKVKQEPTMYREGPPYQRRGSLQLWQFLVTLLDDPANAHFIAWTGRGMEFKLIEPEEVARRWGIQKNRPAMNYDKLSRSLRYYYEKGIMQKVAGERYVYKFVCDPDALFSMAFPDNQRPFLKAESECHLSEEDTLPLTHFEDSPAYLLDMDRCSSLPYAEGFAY

As for CCCCAA, the binding signal is 1.16 fold enrichment (6-mer frequency, TF over GST control) with FEV; 1.12 fold enrichment (6-mer frequency, TF over GST control) with ETV5; 1.06 fold enrichment (6-mer frequency, TF over GST control) in the test with HSF1; 1.06 fold enrichment (6-mer frequency, TF over GST control) with SPIC; 1.21 fold enrichment (6-mer frequency, TF over GST control) in the test with ELF4; 1.16 fold enrichment (6-mer frequency, TF over GST control) with ELK4. Further, the binding signal is 1.15 fold enrichment (6-mer frequency, TF over GST control) in the test with ETV2; 1.24 fold enrichment (6-mer frequency, TF over GST control) in the test with ELF3; 1.05 fold enrichment (6-mer frequency, TF over GST control) in the test with CRX; 1.15 fold enrichment (6-mer frequency, TF over GST control) in the test with ETV1; 1.06 fold enrichment (6-mer frequency, TF over GST control) with ERF; 1.2 fold enrichment (6-mer frequency, TF over GST control) in the test with ETV3L. Moreover, the binding signal with ETS2 was 1.13 fold enrichment (6-mer frequency, TF over GST control); with SPDEF it was 1.11 fold enrichment (6-mer frequency, TF over GST control); with ETV7, 1.1 fold enrichment (6-mer frequency, TF over GST control); with ELF5, 1.12 fold enrichment (6-mer frequency, TF over GST control); with ETV3 it was 1.15 fold enrichment (6-mer frequency, TF over GST control); in the test with ETV6, 1.14 fold enrichment (6-mer frequency, TF over GST control).
